Measurements from PubChem BioAssay (NCATS).
Values joined by “and” are separate entries in the source; they are usually repeats but may differ in a detail not shown here. Equal values may be shown once. Records with an inconclusive call do not appear. Where a call stands in place of a potency, no number is given. The source holds several records for some structures; these can differ, active in one and inactive in another. Active and inactive are the calls of the source. Unless noted, the call rests on the fitted dose curve; in most records, active means well fitted curve in the direction sought with a large enough effect; inconclusive means small, poorly fitted or top-dose-only effect, or another doubt; inactive means no such curve, though single readings can be large; an effect the other way counts as inactive or inconclusive. Where a SMILES comes first, the peptide text is derived from it.

What was measured:
[1] = qHTS assay for small molecule antagonists of peroxisome proliferator-activated receptor delta signaling (AID 588535; active means well fitted inhibition curve with a large enough effect in the signal ratio, with a control signal flat, not every such curve was filed as active; the % refers to the signal ratio;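 on max response: cells co-treated with a PPAR-delta agonist as stimulator during compound exposure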); details: HEK293T PPARd-UAS-bla, beta-lactamase FRET ratio, 18 h; 460 nm channel
Outline: (§1)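 HEK293T PPAR-delta-UAS-bla cells, 4000/well, 2% charcoal/dextran FBS; 5 h 37 C; cpd titration; 18 h 37 C; CCF4 2 h RT; FI 460/530 nm; Hill fit → IC50, efficacy.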

[2] = biological target: Peroxisome proliferator-activated receptor delta (Homo sapiens) (UniProt Q03181); assay: as above; details: HEK293T PPARd-UAS-bla, beta-lactamase FRET ratio, 18 h; series mostly up to 76.7 µM
Outline: as §1

[3] = biological target: Peroxisome proliferator-activated receptor gamma (Homo sapiens) (UniProt P37231); assay: qHTS assay for small molecule agonists of peroxisome proliferator-activated receptor gamma signaling (AID 588536; active means well fitted curve in the direction sought with a large enough effect in the signal ratio, with a control signal flat, not every such curve was filed as active; the % refers to the signal ratio); details: HEK293 PPARg-UAS-bla, beta-lactamase ratio, 16 h; series mostly up to 76.7 µM
Outline: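 HEK293 UAS-bla reporter line, 1% charcoal/dextran FBS; titration, 16 h, 37 C; CCF4 loading 2 h RT; fluorescence 460/530 nm. Normalized to rosiglitazone 2 uM = 100%, DMSO = 0%.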

[4] = qHTS Assay for Identification of Small Molecule Agonists for Hypoxia Response Element Signaling Pathway (AID 914; active means well fitted activation curve with a large enough effect in the signal ratio, with a control signal flat, not every such curve was filed as active; the % refers to the signal ratio); details: ME-180 (cervical carcinoma) HRE-bla reporter, beta-lactamase ratio, CoCl2, 17 h; activation: stronger effect = higher value
Outline: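 Cells were plated overnight, pin-dosed with compound in a titration series, co-stimulated with EC50 CoCl2 and incubated 17 hours at 37 degrees Celsius. CCF4 substrate was then loaded, and AC50 values came from the 460nm/530nm ratio.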

[5] = biological target: Bile acid receptor (Homo sapiens) (UniProt Q96RI1); assay: qHTS assay for small molecule antagonists of farnesoid X receptor signaling (AID 588526; calls by dose curve); details: HEK293T FXR-UAS-bla, beta-lactamase ratio, antagonist mode; series mostly up to 76.7 µM
Outline: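 Beta-lactamase reporter antagonist mode: HEK293T FXR-UAS-bla cells, titrated compound, CDCA stimulation, 16 h 37 C, CCF4 dye 2 h RT. Data normalized to CDCA 50 uM and DMSO; Hill-fit IC50.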

[6] = qHTS assay to identify small molecules that stimulate interleukin-8 (IL-8) secretion (AID 651758; active means well fitted activation curve with a large enough effect in the signal ratio; the % refers to the signal ratio; further: potency means the concentration at half of the fitted maximal effect); details: HTRF ratio (665/615); series mostly up to 92.2 µM
Outline: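 Secreted IL-8 measured by TR-FRET sandwich (cryptate and XL665 antibodies) from THP-1 cells exposed to compound overnight (16 hrs, 37 C).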

[7] = biological target: Guanine nucleotide-binding protein G(i) subunit alpha-1 (Homo sapiens) (UniProt P63096); assay: qHTS Assay for Inhibitors of RGS12 GoLoco Motif Activity (Green Fluorophore) (AID 879); details: Galphai1/FITC-RGS12 GoLoco peptide, fluorescence polarization; series mostly up to 57.1 µM;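 further: negative values mean loss of peptide binding seen as reduced polarization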
Outline: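 Fluorescence polarization assay: 50 nM Gαi1 with 10 nM FITC-labeled RGS12 GoLoco peptide in 10 mM Tris pH 7.5, 150 mM NaCl, 0.1 mM GDP, 0.05% NP40, 10 min at room temperature with compound.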

[8] = biological target: Muscarinic acetylcholine receptor M1 (Rattus norvegicus) (UniProt P08482); assay: qHTS Assay for Antagonists of Acetylcholine Muscarinic M1 Receptor: Kinetic Measurement of Intracellular Calcium Response (AID 943); details: M1-expressing cells, kinetic intracellular calcium fluorescence; series mostly up to 35.3 µM;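 further: Fluo-4 calcium signal as peak divided by basal fluorescence over 4 min; nearly all actives have a fitted effect of over 75% in size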
Outline: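 Rat M1-CHO cells, 2000/well, overnight → Fluo-4 no-wash dye with probenecid, 1 h 37C → compound 10 min, room temp → basal read 6 s → carbachol EC80 (100 nM) → 4 min kinetic read; peak/basal.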

[9] = biological target: Alpha-galactosidase A (Homo sapiens) (UniProt P06280); assay: Counterscreen for Glucocerebrosidase Inhibitors: qHTS Assay for Human alpha-Galactosidase at pH 4.5 (AID 992); details: purified enzyme, fluorogenic substrate; series mostly up to 76.9 µM
Outline: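 Read-out is 4-methylumbelliferone fluorescence (365 nm excitation, 440 nm emission) after a pH 10 NaOH/glycine stop. Reactions held 2 nM enzyme and 80 uM substrate at pH 4.5 for 20 min at room temperature.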

[10] = biological target: Cytochrome P450 3A4 (Homo sapiens) (UniProt P08684); assay: qHTS Assay for Activators of Cytochrome P450 3A4 (AID 885); details: recombinant CYP3A4, Luciferin-PPXE luminescence, 60 min; series mostly up to 57.1 µM; further: nearly all actives have a fitted effect of over 65% in size
Outline: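 Quantitative HTS format: compounds preincubated with 20nM human CYP3A4 and Luciferin-PPXE substrate at KM, reaction started by NADPH regeneration, stopped after 60 min, luciferase luminescence read 20 min later.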

[11] = biological target: Peroxisome proliferator-activated receptor gamma (Homo sapiens) (UniProt P37231); assay: qHTS assay for small molecule antagonists of peroxisome proliferator-activated receptor gamma signaling (AID 588537; active means well fitted inhibition curve with a large enough effect in the signal ratio, with a control signal flat, not every such curve was filed as active; the % refers to the signal ratio; further: potency means the concentration at half of the fitted maximal effect); details: HEK293 PPARg-UAS-bla, beta-lactamase ratio, antagonist mode; series mostly up to 76.8 µM
Outline: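 Antagonist mode, beta-lactamase reporter in HEK293; charcoal/dextran FBS 1%; 3000 cells/well, 37 C 6-6.5 h; cpd titration + rosiglitazone 50 nM final, 16 h 37 C; CCF4, 2 h RT; 460/530 nm; Hill fit → IC50, efficacy.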

[12] = biological target: Androgen receptor (Homo sapiens) (UniProt P10275); assay: qHTS assay for small molecule agonists of androgen receptor signaling (AID 588515; active means well fitted curve in the direction sought with a large enough effect in the signal ratio, with a control signal flat; the % refers to the signal ratio); details: AR-UAS-bla HEK293, beta-lactamase ratio, agonist 16 h; stronger effect = higher value
Outline: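 EC50 and efficacy came from Hill fits of titrations (up to 92 uM) normalized to 30 nM R1881 as 100% and DMSO as 0%. Compound exposure was 16 h at 37 C on AR-UAS-bla HEK293 cells, with a 405/460/530 nm CCF4 fluorescence read.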

Chain of Peroxisome proliferator-activated receptor delta (Homo sapiens) (Q03181 whole entry, looked up): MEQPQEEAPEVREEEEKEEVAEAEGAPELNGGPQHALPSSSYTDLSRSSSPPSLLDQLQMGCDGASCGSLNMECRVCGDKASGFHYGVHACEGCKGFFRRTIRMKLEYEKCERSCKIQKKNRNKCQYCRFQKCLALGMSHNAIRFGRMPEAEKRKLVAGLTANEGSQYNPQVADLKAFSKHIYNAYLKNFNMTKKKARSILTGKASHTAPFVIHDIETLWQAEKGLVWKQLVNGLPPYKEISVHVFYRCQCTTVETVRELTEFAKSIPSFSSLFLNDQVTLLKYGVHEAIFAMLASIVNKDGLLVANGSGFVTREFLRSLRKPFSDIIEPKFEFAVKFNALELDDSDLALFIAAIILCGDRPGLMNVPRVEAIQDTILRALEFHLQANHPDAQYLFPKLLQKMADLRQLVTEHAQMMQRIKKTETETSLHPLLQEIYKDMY
Chain of Bile acid receptor (Homo sapiens) (Q96RI1 whole entry, looked up): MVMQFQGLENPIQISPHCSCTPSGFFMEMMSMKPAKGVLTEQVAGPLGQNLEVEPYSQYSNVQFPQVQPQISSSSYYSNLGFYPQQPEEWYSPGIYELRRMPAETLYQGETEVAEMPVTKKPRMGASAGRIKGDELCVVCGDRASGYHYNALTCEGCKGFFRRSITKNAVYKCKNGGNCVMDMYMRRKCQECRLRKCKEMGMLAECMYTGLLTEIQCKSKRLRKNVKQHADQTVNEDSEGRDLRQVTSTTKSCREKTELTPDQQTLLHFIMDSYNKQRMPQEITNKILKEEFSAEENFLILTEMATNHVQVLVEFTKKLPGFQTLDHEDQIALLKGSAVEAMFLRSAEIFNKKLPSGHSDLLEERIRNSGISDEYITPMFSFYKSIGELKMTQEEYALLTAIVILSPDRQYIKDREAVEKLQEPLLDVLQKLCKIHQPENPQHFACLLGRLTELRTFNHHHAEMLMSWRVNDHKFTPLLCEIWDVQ
Chain of Androgen receptor (Homo sapiens) (P10275 whole entry, looked up): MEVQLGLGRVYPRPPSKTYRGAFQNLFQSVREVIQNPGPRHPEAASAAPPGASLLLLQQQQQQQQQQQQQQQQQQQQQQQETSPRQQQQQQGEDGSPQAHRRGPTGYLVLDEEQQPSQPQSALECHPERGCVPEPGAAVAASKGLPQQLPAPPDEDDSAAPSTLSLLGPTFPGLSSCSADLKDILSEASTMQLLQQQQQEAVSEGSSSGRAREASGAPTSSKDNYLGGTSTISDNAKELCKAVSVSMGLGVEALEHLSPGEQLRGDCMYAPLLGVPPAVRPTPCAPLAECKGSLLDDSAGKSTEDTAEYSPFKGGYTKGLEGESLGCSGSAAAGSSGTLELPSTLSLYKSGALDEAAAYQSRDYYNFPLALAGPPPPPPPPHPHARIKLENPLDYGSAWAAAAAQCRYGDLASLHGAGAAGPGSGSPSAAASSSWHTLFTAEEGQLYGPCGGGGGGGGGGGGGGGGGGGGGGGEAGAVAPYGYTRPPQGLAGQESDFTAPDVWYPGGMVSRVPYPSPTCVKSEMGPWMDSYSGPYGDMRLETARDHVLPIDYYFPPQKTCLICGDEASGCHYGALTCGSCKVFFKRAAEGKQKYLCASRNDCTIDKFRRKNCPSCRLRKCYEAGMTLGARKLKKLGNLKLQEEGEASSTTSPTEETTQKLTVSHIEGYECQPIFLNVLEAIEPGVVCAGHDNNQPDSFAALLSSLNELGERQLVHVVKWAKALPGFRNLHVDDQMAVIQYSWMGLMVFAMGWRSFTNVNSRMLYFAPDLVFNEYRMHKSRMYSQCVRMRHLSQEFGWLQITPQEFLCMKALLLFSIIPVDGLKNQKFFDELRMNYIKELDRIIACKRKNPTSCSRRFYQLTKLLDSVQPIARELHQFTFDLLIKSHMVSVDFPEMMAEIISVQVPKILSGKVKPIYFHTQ
Chain of Cytochrome P450 3A4 (Homo sapiens) (P08684 whole entry, looked up): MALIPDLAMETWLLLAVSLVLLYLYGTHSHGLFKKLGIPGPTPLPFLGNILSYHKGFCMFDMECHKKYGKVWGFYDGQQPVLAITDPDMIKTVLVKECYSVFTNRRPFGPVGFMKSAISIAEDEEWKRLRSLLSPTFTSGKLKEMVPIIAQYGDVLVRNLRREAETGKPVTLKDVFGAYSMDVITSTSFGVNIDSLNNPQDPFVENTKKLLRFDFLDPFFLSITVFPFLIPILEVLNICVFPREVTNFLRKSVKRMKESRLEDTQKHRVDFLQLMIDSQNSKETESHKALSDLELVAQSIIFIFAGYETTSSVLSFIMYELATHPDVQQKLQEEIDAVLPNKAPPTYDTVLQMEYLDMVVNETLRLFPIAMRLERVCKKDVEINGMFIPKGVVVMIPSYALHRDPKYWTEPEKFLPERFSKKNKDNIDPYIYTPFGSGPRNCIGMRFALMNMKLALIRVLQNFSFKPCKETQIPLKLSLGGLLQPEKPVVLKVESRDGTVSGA
Chain of Peroxisome proliferator-activated receptor gamma (Homo sapiens) (P37231 whole entry, looked up): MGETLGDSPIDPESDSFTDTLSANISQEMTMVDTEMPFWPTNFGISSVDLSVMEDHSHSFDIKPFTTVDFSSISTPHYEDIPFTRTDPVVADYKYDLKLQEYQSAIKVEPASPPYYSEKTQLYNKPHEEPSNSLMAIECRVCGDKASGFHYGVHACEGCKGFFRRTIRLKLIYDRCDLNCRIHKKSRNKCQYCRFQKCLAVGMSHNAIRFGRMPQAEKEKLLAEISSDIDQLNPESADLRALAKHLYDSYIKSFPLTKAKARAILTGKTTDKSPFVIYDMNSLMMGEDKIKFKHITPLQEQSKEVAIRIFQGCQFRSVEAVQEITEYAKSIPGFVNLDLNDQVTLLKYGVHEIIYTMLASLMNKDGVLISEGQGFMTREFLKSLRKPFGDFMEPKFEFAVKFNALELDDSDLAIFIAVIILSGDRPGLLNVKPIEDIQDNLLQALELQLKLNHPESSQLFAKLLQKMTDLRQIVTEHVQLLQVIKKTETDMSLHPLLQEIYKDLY
Chain of Guanine nucleotide-binding protein G(i) subunit alpha-1 (Homo sapiens) (P63096 whole entry, looked up): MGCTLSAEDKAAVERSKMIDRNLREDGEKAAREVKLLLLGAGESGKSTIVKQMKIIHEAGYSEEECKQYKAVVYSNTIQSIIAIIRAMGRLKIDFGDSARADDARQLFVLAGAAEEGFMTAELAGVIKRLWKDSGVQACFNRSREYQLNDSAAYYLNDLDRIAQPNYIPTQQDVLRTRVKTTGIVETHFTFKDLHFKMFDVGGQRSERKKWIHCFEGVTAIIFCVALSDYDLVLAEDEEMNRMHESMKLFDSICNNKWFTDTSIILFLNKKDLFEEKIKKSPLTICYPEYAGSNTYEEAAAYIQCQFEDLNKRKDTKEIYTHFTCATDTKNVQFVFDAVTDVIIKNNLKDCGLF
Chain of Alpha-galactosidase A (Homo sapiens) (P06280 whole entry, looked up): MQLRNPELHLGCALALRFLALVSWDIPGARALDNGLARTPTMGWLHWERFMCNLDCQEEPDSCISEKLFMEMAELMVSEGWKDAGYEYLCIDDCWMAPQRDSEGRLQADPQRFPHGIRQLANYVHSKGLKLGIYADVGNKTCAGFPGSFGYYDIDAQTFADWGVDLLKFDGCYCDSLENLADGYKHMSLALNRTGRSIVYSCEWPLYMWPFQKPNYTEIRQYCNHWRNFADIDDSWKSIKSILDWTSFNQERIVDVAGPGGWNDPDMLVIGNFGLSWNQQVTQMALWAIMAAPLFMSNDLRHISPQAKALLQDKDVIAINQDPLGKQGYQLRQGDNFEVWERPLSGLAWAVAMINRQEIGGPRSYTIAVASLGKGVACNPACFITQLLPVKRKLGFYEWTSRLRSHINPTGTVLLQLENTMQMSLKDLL
Chain of Muscarinic acetylcholine receptor M1 (Rattus norvegicus) (P08482 whole entry, looked up): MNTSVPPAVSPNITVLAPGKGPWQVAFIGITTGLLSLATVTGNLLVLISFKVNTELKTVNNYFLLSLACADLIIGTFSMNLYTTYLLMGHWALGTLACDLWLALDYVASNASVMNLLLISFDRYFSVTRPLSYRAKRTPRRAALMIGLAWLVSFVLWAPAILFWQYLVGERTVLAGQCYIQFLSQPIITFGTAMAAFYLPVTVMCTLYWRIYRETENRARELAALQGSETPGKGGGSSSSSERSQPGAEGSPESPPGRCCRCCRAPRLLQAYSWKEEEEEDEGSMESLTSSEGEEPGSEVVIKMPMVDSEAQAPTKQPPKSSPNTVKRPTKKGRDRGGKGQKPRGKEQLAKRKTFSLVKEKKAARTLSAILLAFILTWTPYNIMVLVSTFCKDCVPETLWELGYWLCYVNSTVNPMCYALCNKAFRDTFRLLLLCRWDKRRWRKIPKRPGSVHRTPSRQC

SMILES: C#CCO
- max response [1]: 29.5%
- Potency [2]: inactive
- Potency [3]: inactive

SMILES: CC(C)C[C@H](NC(=O)[C@@H]1CCCN1C(=O)[C@@H](N)Cc1ccc(O)cc1)C(=O)NCC(N)=O (H-YPLG-NH2)
- activation [4]: -10.4% (inactive)

SMILES: O=[N+]([O-])c1cc(C(F)(F)F)cc([N+](=O)[O-])c1Cl
- Potency [5]: inactive
- max response [1]: 32.3%
- Potency [2]: inactive
- Potency [3]: inactive
- Potency [6]: inactive

SMILES: Oc1cc2c(cc1O)[C@H]1c3ccccc3CN[C@@H]1CC2
- Potency [7]: inactive
- Potency [8]: inactive
- outcome [9]: inactive

SMILES: CCCCCCCCn1sccc1=O
- Potency [10]: inactive
- Potency [3]: inactive

SMILES: N#CSCSC#N
- Potency [11]: 35.5 µM (active)

SMILES: FC(F)(F)c1ccc(Cl)cc1
- Potency [5]: inactive
- max response [1]: -2.48% and -14.3%
- Potency [2]: inactive
- Potency [3]: inactive
- Potency [11]: inactive

SMILES: C(=NC1CCCCC1)=NC1CCCCC1
- Potency [5]: inactive
- Potency [6]: 53.1 µM (active)

SMILES: C[C@@H]1O[C@@H](O[C@H]2C[C@@H](O)[C@]3(CO)[C@@H]4[C@@H](O)C[C@]5(C)[C@H](C6=CC(=O)OC6)CC[C@@]5(O)[C@H]4CC[C@@]3(O)C2)[C@H](O)[C@H](O)[C@@H]1O
- Potency [7]: inactive
- outcome [9]: inactive

SMILES: O=C1C2(Cl)C3(Cl)C4(Cl)C(Cl)(Cl)C5(Cl)C3(Cl)C1(Cl)C5(Cl)C24Cl (stereo not given)
- Potency [10]: inactive
- activation [12]: 0.62% (inactive)
- Potency [11]: 44.7 µM (active) and inactive

SMILES: COP(=O)(OC)O/C(=C\Cl)c1cc(Cl)c(Cl)cc1Cl
- activation [12]: -13% (inactive)
- Potency [6]: inactive

SMILES: O=[N+]([O-])C(Br)Br
- activation [12]: 6.33% (inactive)
- max response [1]: -33.2%
- Potency [2]: inactive
- Potency [3]: inactive
- Potency [11]: inactive

SMILES: CC(C)CC(C)Nc1ccc(Nc2ccccc2)cc1 (stereo not given)
- Potency [10]: inactive

SMILES: OC(Cc1ccccc1)(c1ccccc1)C1CN2CCC1CC2 (stereo not given)
- activation [4]: 10.8% (inactive)

SMILES: [Cd+2].[Cl-].[Cl-]
- Potency [10]: inactive

SMILES: O=C(CCl)c1ccccc1
- max response [1]: 18.1%
- Potency [2]: inactive
- Potency [11]: inactive

SMILES: OC(c1ccc(Cl)cc1)(c1ccc(Cl)cc1)C(Cl)(Cl)Cl
- Potency [5]: inactive
- Potency [3]: inactive
- Potency [6]: inactive

SMILES: ClC1=C(Cl)C2(Cl)C3C(Cl)C(Cl)CC3C1(Cl)C2(Cl)Cl (stereo not given)
- activation [12]: -9.52% (inactive)
- Potency [6]: 42.2 µM (active)
